# Test results as given in PubChem BioAssay.
# Values joined by “and” are separate entries in the source; they are usually repeats but may differ in a detail not shown here. Equal entries are not always repeated. For some assays here: Measured potencies and affinities stand elsewhere. Active and inactive are the calls of the source. Unless noted, the rule behind the calls is not given here.
# Columns and labels:
# [1] = P. berghei load reduction in hepatocytes – cell-based, HepG2, luciferase luminescence, HepG2 viability, primary screen (AID 624349; in the data active = parasite load remaining mostly below about 12%, no sharp cut-off; inactive = mostly above about 10%;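 note: 100% = mean of DMSO negative control wells on the same plate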); settings: P. berghei liver stage in HepG2, luciferase luminescence, concentration not given here; parasite load remaining: stronger effect = lower value; viability: measured here: HepG2 viability without parasites
# [2] = molecular target: 6-phosphogluconate dehydrogenase, decarboxylating (Homo sapiens) (UniProt P52209); test: inhibition of human phosphogluconate dehydrogenase – biochemical, recombinant enzyme, NADPH absorbance, primary screen (AID 1159550;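 active = at least 20% inhibition of 6-phosphogluconate dehydrogenase activity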); settings: recombinant 6PGD, NADPH absorbance 341 nm; at 10 µM; stronger effect = higher value
# [3] = EMT-state selective cytotoxicity in co-culture – imaging, PC-3E GFP, TEM4-18 mCherry, primary screen (AID 1345086;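 active = compounds killing one labelled cell type while sparing the other, by normalised counts and ratio limits, not self-fluorescent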;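 for all read-outs here: cells exposed to compound for 72 h before imaging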;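 for red/green cell ratio (normalised): normalised mesenchymal count divided by normalised epithelial count so high means epithelial killing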); settings: PC-3E GFP / TEM4-18 mCherry co-culture, imaging cell counts, at 1 µM; for red/green cell ratio (normalised): actives lie on both sides, counts scaled to control wells, 1 = unselective
# [4] = viability loss with induced miR-34 in A549 – imaging, A549 dox-inducible miR-34, nuclei and caspase counts, primary screen (AID 1347080;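 active = compounds whose cell count with miR-34 switched on is under 0.7 times the count with it off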); settings: A549 miR-34 inducible, Hoechst nuclei count, 48 h
# [5] = blockers of cellular phospholipid synthesis – cell-based, LOPAC library, screen 4, primary screen (AID 1347384); settings: animal cells, phospholipid biosynthesis inhibition screen; at 10 µM
# [6] = MELAS cybrid and Rieske KO viability enhancers – cell-based, MELAS cybrids, Rieske KO mouse fibroblasts, CellTiter-Glo, primary screen (AID 1508586;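 active = mean z-score across replicates of 1.96 or higher in either the MELAS or the Rieske mutant cell line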;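 note: z relative to plate mean and SD of compound and empty wells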); settings: low glucose
# [7] = molecular target: Mitogen-activated protein kinase 7 (Homo sapiens) (UniProt Q13164); test: Gal4-ERK5 driven luciferase induction – cell-based, HTS, primary screen (AID 1508626;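 active = luciferase signal above three times the same-plate solvent-only control wells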;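 note: luciferase driven by Gal4-ERK5 fusion binding five Gal4 sites before minimal TATA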); settings: HeLa Gal4-ERK5 transactivation, 18 h, at 5 µM, stronger effect = higher value
# [8] = galactose survival enhancers in mitochondrial complex I cybrids – cell-based, galactose medium, ATP luminescence, primary screen (AID 1645843;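 active = z-score of at least 1.8 in each of two replicates, scored against plate mean and spread of sample wells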;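 note: positive z means more ATP and so rescue of galactose-driven cybrid death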); settings: complex I mutant cybrid cells, 72 h, stronger effect = higher value
# [9] = compounds altering circadian rhythm period length – cell-based, LOPAC library, luminescence reporter (AID 2774); settings: circadian reporter cells, at 7 µM, actives lie on both sides;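 note: values are relative to mean of DMSO wells on each plate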
# [10] = tested on: Hepatitis C virus NS3 helicase; test: blockers of NS3h binding to ssDNA – biochemical, fluorescence polarization, LOPAC1280 library, primary screen (AID 687035; in the data active = inhibition above about 37%); settings: Purified HCV NS3 helicase, Cy5-dT15 ssDNA binding fluorescence polarization; stronger effect = higher value; concentration not given here
# [11] = compounds altering Cy5-DNA-NS3h complex signal – biochemical, LOPAC1280, artefact control for HCV NS3 helicase inhibitor project (AID 687037); settings: Cy5-DNA-NS3h complex fluorescence interference counterscreen
# [12] = blockers of polyQ-driven CASP3 activation – cell-based (AID 1583); settings: polyglutamine-induced caspase-3 activation, cell assay; stronger effect = higher value;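 tested at 10 µM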
# [13] = yeast 75Q aggregation reduction – 75Q-TubU reporter (AID 1593); settings: Yeast 75Q polyglutamine aggregation reporter
# [14] = restoration of touch response, mutant HTT neurons – whole organism, C. elegans mechanosensory neurons, N-terminal huntingtin (AID 1599); settings: C. elegans polyQ-huntingtin mechanosensory neurons, stronger effect = higher value
# [15] = blockers of cytochrome c efflux from mitochondria – biochemical, purified mitochondria (AID 1603); settings: stronger effect = lower value;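 note: mouse liver mitochondria challenged with calcium chloride; signal normalized to the plate average as 100%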
# [16] = polyglutamine aggregate formation blockers (AID 1604); settings: polyglutamine-induced protein aggregation inhibition assay; stronger effect = higher value; tested at 2.5 µM
# [17] = glutamate transport activators, MN-1 cells, MN-1 cell line (AID 1612); settings: MN-1 motor neuron cells, stronger effect = higher value;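 note: tested at 1 µM final; 0% = mean of DMSO vehicle wells on each plate; positive means more glutamate uptake than control and negative means less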
# [18] = GFP-Q80 aggregate reduction, neuronal-like cells, cell-based, NGF-treated PC12, GFPQ80 (AID 1614); settings: PC12 NGF-treated GFP-polyQ80 inclusion reduction;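 note: lower means fewer inclusions and 0 means no inclusions at all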
# [19] = 75Q-TubH aggregate inhibition, S. cerevisiae, yeast (AID 1616); settings: S. cerevisiae 75Q-TubH polyglutamine aggregation suppression; stronger effect = higher value
# [20] = measured here: epithelial PC-3E GFP cell survival
# [21] = measured here: mesenchymal TEM4-18 mCherry cell survival
# [22] = measured here: total cells with miR-34 induction, stronger effect = lower value
# [23] = MELAS cybrid survival, CellTiter-Glo 48 h, stronger effect = higher value
# [24] = Rieske KO mouse fibroblast survival, CellTiter-Glo 72 h
# [25] = stronger effect = lower value, cell number ratio, induced over uninduced
# [26] = measured here: relative caspase fold change +Dox/-Dox
# [27] = measured here: total cells without miR-34 induction
# Sequence of 6-phosphogluconate dehydrogenase, decarboxylating (Homo sapiens) (P52209 whole entry, looked up): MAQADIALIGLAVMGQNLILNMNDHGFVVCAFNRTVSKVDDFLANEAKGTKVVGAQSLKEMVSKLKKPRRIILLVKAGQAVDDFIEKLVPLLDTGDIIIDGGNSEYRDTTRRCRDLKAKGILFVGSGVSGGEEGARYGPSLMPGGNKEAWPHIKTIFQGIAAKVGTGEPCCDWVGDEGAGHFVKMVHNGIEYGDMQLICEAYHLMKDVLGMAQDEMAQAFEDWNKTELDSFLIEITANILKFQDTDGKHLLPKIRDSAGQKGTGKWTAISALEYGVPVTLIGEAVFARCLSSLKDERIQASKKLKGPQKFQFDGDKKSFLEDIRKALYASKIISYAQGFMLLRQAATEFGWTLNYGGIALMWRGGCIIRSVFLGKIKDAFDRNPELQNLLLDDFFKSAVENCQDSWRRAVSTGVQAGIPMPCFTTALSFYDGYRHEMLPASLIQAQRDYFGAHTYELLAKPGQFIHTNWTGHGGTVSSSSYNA
# Sequence of Mitogen-activated protein kinase 7 (Homo sapiens) (Q13164 whole entry, looked up, the tested form may be a part): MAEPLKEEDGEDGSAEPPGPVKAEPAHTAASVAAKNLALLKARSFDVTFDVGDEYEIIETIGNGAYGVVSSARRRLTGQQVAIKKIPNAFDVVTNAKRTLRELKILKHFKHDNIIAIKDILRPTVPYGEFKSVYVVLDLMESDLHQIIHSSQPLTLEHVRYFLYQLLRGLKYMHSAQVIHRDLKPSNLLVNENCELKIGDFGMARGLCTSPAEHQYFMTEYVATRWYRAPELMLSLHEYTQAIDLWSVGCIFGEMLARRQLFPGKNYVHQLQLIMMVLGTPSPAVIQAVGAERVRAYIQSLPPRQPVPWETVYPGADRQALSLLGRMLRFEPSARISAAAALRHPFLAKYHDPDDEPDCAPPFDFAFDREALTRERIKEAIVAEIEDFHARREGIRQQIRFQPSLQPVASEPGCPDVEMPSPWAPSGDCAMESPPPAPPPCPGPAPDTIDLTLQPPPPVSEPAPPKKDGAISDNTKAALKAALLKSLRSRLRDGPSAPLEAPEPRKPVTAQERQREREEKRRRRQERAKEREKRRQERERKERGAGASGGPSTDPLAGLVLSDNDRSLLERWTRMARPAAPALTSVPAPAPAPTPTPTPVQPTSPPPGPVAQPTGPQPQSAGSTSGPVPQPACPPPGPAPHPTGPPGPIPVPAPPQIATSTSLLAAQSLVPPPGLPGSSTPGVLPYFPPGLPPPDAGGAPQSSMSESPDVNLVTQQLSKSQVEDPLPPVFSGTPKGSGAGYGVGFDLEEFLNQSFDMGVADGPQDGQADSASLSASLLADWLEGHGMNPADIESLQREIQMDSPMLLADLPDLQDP
compound,measurement,setting,value
CCCc1nn(C)c2c(=O)[nH]c(-c3cc(S(=O)(=O)N4CCN(C)CC4)ccc3OCC)nc12,parasite load remaining,[1],94.8% (inactive) and 65.8% (inactive) and 48% (inactive)
same,viability,[1],89.3% and 101% and 108%
same,inhibition,[2],6.7% (inactive)
same,red/green cell ratio (normalised),[3],0.98 (inactive)
same,normalised cell number,[3]; [20],1.05
same,normalised cell number,[3]; [21],1.03
same,cell count,[4]; [22],10500 and 7310 and 9670
same,outcome,[5],inactive
same,z-score,[6]; [23],-0.38 (inactive) and -0.0288 (inactive) and 1.25 (inactive)
same,z-score,[6]; [24],-0.0156 and 0.388 and 1.37
same,luciferase signal,[7],60 AU (inactive)
same,z-score,[8],0.235 (inactive) and 0.33 (inactive)
COc1ccc(-c2coc3cc(O)ccc3c2=O)cc1,parasite load remaining,[1],260% (inactive)
same,viability,[1],88.5%
same,inhibition,[2],-6.94% (inactive)
same,red/green cell ratio (normalised),[3],0.93 (inactive)
same,normalised cell number,[3]; [20],1.23
same,normalised cell number,[3]; [21],1.14
same,fold change,[4]; [25],0.949 (inactive)
same,fold change,[4]; [26],0.624
same,cell count,[4]; [22],7740
same,cell count,[4]; [27],8150
same,z-score,[6]; [23],-0.217 (inactive)
same,z-score,[6]; [24],0.38
same,luciferase signal,[7],140 AU (inactive)
COc1ccc(C(C)=O)c(O)c1,inhibition,[2],10.4% (inactive)
same,red/green cell ratio (normalised),[3],0.98 (inactive)
same,normalised cell number,[3]; [20],0.95
same,normalised cell number,[3]; [21],0.94
same,fold change,[4]; [25],0.902 (inactive)
same,fold change,[4]; [26],0.777
same,cell count,[4]; [22],9270
same,cell count,[4]; [27],10300
same,z-score,[6]; [23],-0.383 (inactive)
same,z-score,[6]; [24],0.53
same,luciferase signal,[7],24 AU (inactive)
O=C1OC(=O)C2C3CCC(O3)C12 (centres undefined),period change,[9],-0.06 h (inactive)
same,inhibition,[10],-2% (inactive)
same,fluorescence ratio (interference),[11],1 (inactive)
same,inhibition,[2],14.8% (inactive)
same,red/green cell ratio (normalised),[3],0.77 (inactive)
same,normalised cell number,[3]; [20],1.38
same,normalised cell number,[3]; [21],1.06
same,fold change,[4]; [25],1.08 (inactive)
same,fold change,[4]; [26],0.974
same,cell count,[4]; [22],8750
same,cell count,[4]; [27],8080
same,outcome,[5],inactive
same,luciferase signal,[7],52 AU (inactive)
same,z-score,[8],-0.385 (inactive)
NCCCCC(=O)O,period change,[9],0.155 h (inactive)
same,parasite load remaining,[1],89.3% (inactive)
same,viability,[1],71.9%
same,inhibition,[10],-1% (inactive)
same,fluorescence ratio (interference),[11],0.9 (inactive)
same,inhibition,[2],-7.89% (inactive)
same,red/green cell ratio (normalised),[3],0.85 (inactive)
same,normalised cell number,[3]; [20],1.1
same,normalised cell number,[3]; [21],0.94
same,fold change,[4]; [25],1 (inactive)
same,fold change,[4]; [26],1.48
same,cell count,[4]; [22],10300
same,cell count,[4]; [27],10300
same,outcome,[5],inactive
same,luciferase signal,[7],52 AU (inactive)
same,z-score,[8],0.885 (inactive)
CN1CCc2cccc3c2C1Cc1ccc(O)c(O)c1-3 (centres undefined),inhibition,[12],1.43%
same,score,[13],0.79
same,rescue above control,[14],3.21
same,cytochrome c release ratio,[15],0.9
same,inhibition of aggregation,[16],85.7%
same,glutamate uptake change,[17],14%
same,inclusion score,[18],2
same,aggregation suppression score,[19],1.03
same,period change,[9],0.35 h (inactive)
same,parasite load remaining,[1],9.7% (inactive) and 18.2% (inactive)
same,viability,[1],65% and 86.9%
same,inhibition,[10],-6% (inactive)
same,fluorescence ratio (interference),[11],1 (inactive)
same,inhibition,[2],-2.58% (inactive)
same,red/green cell ratio (normalised),[3],1.13 (inactive)
same,normalised cell number,[3]; [20],1.2
same,normalised cell number,[3]; [21],1.36
same,fold change,[4]; [25],0.965 (inactive) and 0.839 (inactive)
same,fold change,[4]; [26],2.09 and 1.99
same,cell count,[4]; [22],7940 and 8770
same,cell count,[4]; [27],8230 and 10400
same,outcome,[5],inactive
same,z-score,[8],-1.52 (inactive)
